{"source": "paper PMC7819943", "about": "“Rice protein-binding microarrays: a tool to detect cis-acting elements near promoter regions in rice”", "note": "Whole data set: some 39,000 sequences, median “fluorescence intensity (a.u.)” near 4,300, cut for the highest 2% near 39,000. The sample holds the highest values, similar sequences and a random draw of the others, so the mix is not that of the screen."}
{"molecular_target": "T1, OsSMF1 (Oryza sativa, UniProt Q6ZLB0 1-436)", "T1 sequence": "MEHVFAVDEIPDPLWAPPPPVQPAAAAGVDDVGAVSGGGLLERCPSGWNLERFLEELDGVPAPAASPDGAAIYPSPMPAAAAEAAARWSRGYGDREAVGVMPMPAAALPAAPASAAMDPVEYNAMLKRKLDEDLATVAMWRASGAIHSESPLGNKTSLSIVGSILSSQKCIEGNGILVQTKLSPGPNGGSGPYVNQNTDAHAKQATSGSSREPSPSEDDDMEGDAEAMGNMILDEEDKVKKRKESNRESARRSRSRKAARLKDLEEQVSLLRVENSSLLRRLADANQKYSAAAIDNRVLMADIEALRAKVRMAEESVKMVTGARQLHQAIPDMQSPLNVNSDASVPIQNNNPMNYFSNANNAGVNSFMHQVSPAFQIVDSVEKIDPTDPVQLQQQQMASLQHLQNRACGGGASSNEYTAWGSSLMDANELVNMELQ", "assay": "protein-binding microarray (RPBM); PBS, 2% BSA, 51.3 ng/ul salmon testes DNA, 50 uM zinc acetate, 200 nM TF, 25 C, 1 h; high values mean tight binding", "conditions": "protein: recombinant; tags: N-terminal polyhistidine and DsRed monomer fusion (pET32a); chain copies: 2; label: CyDye5-dUTP incorporated in the synthesized complementary strand; 3' TTTTT single-stranded linker to array surface; dsDNA, one strand shown", "how_it_was_run": "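Transcription factors were made in E. coli BL21-CodonPlus as N-terminal fusions to a polyhistidine tag and DsRed, then purified on Ni–NTA. After primer extension with Cy5-dUTP and blocking with 2% BSA, a custom Agilent array was exposed for 1 h at 25 °C to 200 nM protein in PBS, 2% BSA, salmon testes DNA and 50 µM zinc acetate. Washed arrays were scanned on an Axon 4000B, and the binding signal is per-feature fluorescence intensity in arbitrary units.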"}
{"sequence": "CCCCTCCCCATCGTCAGCATCTTTCTTTCTCTTCCCATCCCGGAGTCACCTAGTGCAG", "binding signal": "6610 fluorescence intensity (a.u.)"}
{"sequence": "ACCATGGTCTAACCTACGTGGCATGCCACGTGTGCGTGTGCGGAGTCACCTAGTGCAG", "binding signal": "56000 fluorescence intensity (a.u.)"}
{"sequence": "ACTATTGTTTGGTAGTAAAATTGATAATTAAATGACTATACGGAGTCACCTAGTGCAG", "binding signal": "40900 fluorescence intensity (a.u.)"}
{"sequence": "CTTCCCGCCGCCGCCACTGCCACGAACAGTTCGCTCACCGCGGAGTCACCTAGTGCAG", "binding signal": "3200 fluorescence intensity (a.u.)"}
{"sequence": "ACAAGAGCCAGCGCGGCGTGTGTGCGCGATTTCTCTCTTCCGGAGTCACCTAGTGCAG", "binding signal": "3210 fluorescence intensity (a.u.)"}
{"sequence": "TATGGACACCATCCTTGTCATTGGGTTAGGACTGGCCTTACGGAGTCACCTAGTGCAG", "binding signal": "3630 fluorescence intensity (a.u.)"}
{"sequence": "TTCCTGACTTCCTCCTCCCTTTCTTCTCTCGCCGCCGAGACGGAGTCACCTAGTGCAG", "binding signal": "41400 fluorescence intensity (a.u.)"}
{"sequence": "ACGCGCTCGCCTCGCGTCATCGGATCAAATGGTGGAGGCGCGGAGTCACCTAGTGCAG", "binding signal": "3970 fluorescence intensity (a.u.)"}
{"sequence": "TTTGATGGTGGTTTTGGCTGACGTGGCACCTACATGGCATCGGAGTCACCTAGTGCAG", "binding signal": "42900 fluorescence intensity (a.u.)"}
{"sequence": "GCAGTGGCTAAGCTTAAGCTCAGGTATGATGACTCGTTGGCGGAGTCACCTAGTGCAG", "binding signal": "3610 fluorescence intensity (a.u.)"}
{"sequence": "GGTCCGGTGTGACACTGTGACCCCGCCGTAACCCCGTAACCGGAGTCACCTAGTGCAG", "binding signal": "4060 fluorescence intensity (a.u.)"}
{"sequence": "CAGGTACTTAACTTTAGTCCCTGTCTTTAGACACTAATTTCGGAGTCACCTAGTGCAG", "binding signal": "5100 fluorescence intensity (a.u.)"}
{"sequence": "ACCGACGTTTAATCCCTGAGAGCCAGCCGTTGGCTGTGTACGGAGTCACCTAGTGCAG", "binding signal": "65500 fluorescence intensity (a.u.)"}
{"sequence": "CAACCATGGCGTCATCCTCTTCCTCCTCCTCCTCCTCCTCCGGAGTCACCTAGTGCAG", "binding signal": "5800 fluorescence intensity (a.u.)"}
{"sequence": "GCCGGCGTCGCCGTCGGGGATGCACCTCGGCGCGTCCGTCCGGAGTCACCTAGTGCAG", "binding signal": "3550 fluorescence intensity (a.u.)"}
{"sequence": "CGCGCCATCGGCACGCTGGGCCAACACGGCACGGTGGACCCGGAGTCACCTAGTGCAG", "binding signal": "3820 fluorescence intensity (a.u.)"}
{"sequence": "CACTCTTTATTTTATTATGACTTGATTCGTCATCAAATGTCGGAGTCACCTAGTGCAG", "binding signal": "3870 fluorescence intensity (a.u.)"}
{"sequence": "TAGGGGAGCCTCGACACGACGCCGCTGGCGTGGCGCGTCCCGGAGTCACCTAGTGCAG", "binding signal": "9370 fluorescence intensity (a.u.)"}
{"sequence": "TGCCACGTCAGCGAAAACCACCATCTAAACCACCGCCATGCGGAGTCACCTAGTGCAG", "binding signal": "7960 fluorescence intensity (a.u.)"}
{"sequence": "GTCTTTCCGAGTGGTGGCGGCGGTGGCTGATCTGCTTGTGCGGAGTCACCTAGTGCAG", "binding signal": "3420 fluorescence intensity (a.u.)"}
{"sequence": "TTTGATGCTGATTATAGGAAAATGTAAATGTTTCTATATACGGAGTCACCTAGTGCAG", "binding signal": "39500 fluorescence intensity (a.u.)"}
{"sequence": "ATACGATACCATAGGTATGTCAGCATGATATATATGTACTCGGAGTCACCTAGTGCAG", "binding signal": "3890 fluorescence intensity (a.u.)"}
{"sequence": "ATTTCTAATGCCACGTTAACGCCACGTGGAAAGAAGACCGCGGAGTCACCTAGTGCAG", "binding signal": "17900 fluorescence intensity (a.u.)"}
{"sequence": "AGAAAAGAAAACGCGGCAATAAACAATGACACGGCCTGTCCGGAGTCACCTAGTGCAG", "binding signal": "4200 fluorescence intensity (a.u.)"}
{"sequence": "CCGCTCGTCGATTAGCCGGCCACGCCTCCCGCTCGTGAAGCGGAGTCACCTAGTGCAG", "binding signal": "3680 fluorescence intensity (a.u.)"}
{"sequence": "GCATATGGGGCATATATACGTACATGACTGAATCATCGTTCGGAGTCACCTAGTGCAG", "binding signal": "3250 fluorescence intensity (a.u.)"}
{"sequence": "TGATTAAAGTATTCTTATTTCTCTTTTGAGCAATATCTAACGGAGTCACCTAGTGCAG", "binding signal": "21900 fluorescence intensity (a.u.)"}
{"sequence": "GCGTGGTGCGTATCGTGCTCATCGCATCGGCCTCCGTATACGGAGTCACCTAGTGCAG", "binding signal": "40000 fluorescence intensity (a.u.)"}
{"sequence": "TCCTTTGGAACATAAAAGTGACGTAGGCATGCAAATTTGTCGGAGTCACCTAGTGCAG", "binding signal": "13700 fluorescence intensity (a.u.)"}
{"sequence": "TGGTAAGGTTGAAAATGGCATCAAAGTGAACAGGCCCTCACGGAGTCACCTAGTGCAG", "binding signal": "22200 fluorescence intensity (a.u.)"}
{"sequence": "AGCAGACTCCACGTCGTCACCAACTTCCTTCCTCCTGGTCCGGAGTCACCTAGTGCAG", "binding signal": "11300 fluorescence intensity (a.u.)"}
{"sequence": "GCTCCCTCGACGACCTCGTCAAGTCCCTCCGCGCCGACCCCGGAGTCACCTAGTGCAG", "binding signal": "4170 fluorescence intensity (a.u.)"}
{"sequence": "CAAGTGGGGACAGCGCCACGTGCGCGCTCGCTCTTCTCCACGGAGTCACCTAGTGCAG", "binding signal": "11500 fluorescence intensity (a.u.)"}
{"sequence": "GGTGCCCTAATAAGTACGGTGGTTGAACATTACACAATTCCGGAGTCACCTAGTGCAG", "binding signal": "3770 fluorescence intensity (a.u.)"}
{"sequence": "ATCAGCTAAGGCCAATCGGTGGATTACACACATTGGGTTCCGGAGTCACCTAGTGCAG", "binding signal": "47600 fluorescence intensity (a.u.)"}
{"sequence": "ACCGGGTTCCACATGTCATACACACATTACGTCTTGGAGTCGGAGTCACCTAGTGCAG", "binding signal": "4450 fluorescence intensity (a.u.)"}
{"sequence": "CCGGTCGGTACTAGTTCGGGGCGTGACACATGGTAGTTATCGGAGTCACCTAGTGCAG", "binding signal": "4000 fluorescence intensity (a.u.)"}
{"sequence": "TGATACGATGACGTTTGGGTGGTTGGATATATATCATGATCGGAGTCACCTAGTGCAG", "binding signal": "5350 fluorescence intensity (a.u.)"}
{"sequence": "TATGACATCGGCTCAAAGATAAATGATATGTCATCGGCATCGGAGTCACCTAGTGCAG", "binding signal": "3540 fluorescence intensity (a.u.)"}
{"sequence": "CCGCGGCCACCTGGCCTACCTCGCCTCTCCCGTGGGCCCCCGGAGTCACCTAGTGCAG", "binding signal": "3240 fluorescence intensity (a.u.)"}
{"sequence": "TTGAGTCAGTAGTGTTGACAACGGTCAAGGTGCCACGTCACGGAGTCACCTAGTGCAG", "binding signal": "26100 fluorescence intensity (a.u.)"}
{"sequence": "ACTGCTCACGCCTTAACTGCGCGTCTTAAGGTGGCGTGGCCGGAGTCACCTAGTGCAG", "binding signal": "4310 fluorescence intensity (a.u.)"}
